About 1,500 (3.8%) of roughly 39,000 compounds were called active. The sample holds actives, similar compounds and a random draw of the others, so the mix is not that of the screen.
These compounds were tested on HSkMC (human skeletal muscle cells) (assay: cytotoxicity call (relative viability < 0.9)). Settings: 10 µM.

Structure (SMILES) | cytotoxicity call
C[C@@H]1CN([C@H](C)CO)C(=O)Cc2cc(NS(=O)(=O)c3cn(C)cn3)ccc2O[C@H]1CN(C)S(=O)(=O)c1ccc(F)cc1 | inactive
C[C@@H]1CCCCO[C@H](CN(C)CC2CCCCC2)[C@H](C)CN([C@@H](C)CO)C(=O)c2cc(NC(=O)Nc3ccc(F)cc3)ccc2O1 | inactive
COc1ccc(S(=O)(=O)Nc2ccc3c(c2)C(=O)N([C@@H](C)CO)C[C@@H](C)[C@H](CN(C)Cc2ccc(Cl)c(Cl)c2)O3)cc1 | inactive
C[C@@H]1O[C@@H](O[C@@H]2CC[C@@]3(C)[C@@H](CC[C@]4(C)[C@@H]3CC=C3[C@@H]5CC(C)(C)CC[C@]5(C(=O)O[C@@H]5O[C@H](CO[C@@H]6O[C@H](CO)[C@@H](O)[C@H](O)[C@H]6O)[C@@H](O)[C@H](O)[C@H]5O)CC[C@]34C)[C@]2(C)CO)[C@H](O)[C@H](O[C@@H]2OC[C@@H](O)[C@H](O)[C@H]2O)[C@H]1O | inactive
C[C@@H]1CN([C@@H](C)CO)S(=O)(=O)c2ccc(C#CCN(C)C)cc2O[C@@H]1CN(C)Cc1ccc2c(c1)OCO2 | inactive
CC[C@@H]1/C=C(\C)C[C@H](C)C[C@H](OC)[C@H]2O[C@@](O)(C(=O)C(=O)N3CCCC[C@H]3C(=O)O[C@H](/C(C)=C/[C@@H]3CC[C@H](Cl)[C@H](OC)C3)[C@H](C)[C@@H](O)CC1=O)[C@H](C)C[C@@H]2OC | inactive
C[C@@H]1CCCCO[C@H](CN(C)Cc2ccc(C(F)(F)F)cc2)[C@@H](C)CN([C@H](C)CO)C(=O)c2cc(NC(=O)Nc3ccccc3)ccc2O1 | inactive
COc1ccccc1C#Cc1cnc2c(c1)C(=O)N([C@@H](C)CO)C[C@@H](C)[C@@H](CN(C)S(=O)(=O)c1cn(C)cn1)O2 | inactive
Nc1ccc(/C=C/C(=O)NCc2cc3cc(-c4ccc(C(=O)N5CCC(F)(F)CC5)cc4)cc(-c4ccc(F)cc4)c3o2)cn1 | active
Cc1ccc(S(=O)(=O)Nc2ccc3c(c2)CC(=O)N([C@H](C)CO)C[C@@H](C)[C@@H](CN(C)Cc2ccc(Oc4ccccc4)cc2)O3)cc1 | inactive
COc1cc(N2CCC(O)CC2)ccc1Nc1cc(Nc2ccccc2S(=O)(=O)C(C)C)c2cc[nH]c2n1 | inactive
C=CC(=O)Nc1cccc(C)c1Nc1ncc2cc(-c3c(Cl)c(OC)cc(OC)c3Cl)ccc2n1 | inactive
C[C@H](CO)N1C[C@H](C)[C@@H](CN(C)Cc2ccccc2)OCCCC[C@H](C)Oc2ccc(NC(=O)c3ccncc3)cc2C1=O | inactive
C[C@@H]1CN([C@H](C)CO)C(=O)c2cccc(NC(=O)Nc3cccc4ccccc34)c2O[C@@H]1CN(C)S(=O)(=O)c1ccc(Cl)cc1 | active
C[C@H]1CCCCO[C@@H](CN(C)C(=O)Nc2ccccc2)[C@@H](C)CN([C@@H](C)CO)C(=O)c2cc(NC(=O)NC3CCCCC3)ccc2O1 | inactive
C[C@@H]1CN([C@@H](C)CO)C(=O)c2cccc(NC(=O)Nc3ccc(F)cc3)c2O[C@H]1CN(C)Cc1ccc(-c2ccccc2)cc1 | active
C[C@@H]1CCCCO[C@@H](CN(C)S(C)(=O)=O)[C@@H](C)CN([C@@H](C)CO)C(=O)c2cc(NC(=O)CCCN(C)C)ccc2O1 | inactive
C[C@H]1CCCCO[C@@H](CN(C)C)[C@@H](C)CN([C@@H](C)CO)C(=O)c2cc(NS(=O)(=O)c3cn(C)cn3)ccc2O1 | inactive
Cc1noc(C)c1NC(=O)N(C)C[C@@H]1Oc2ccc(NS(=O)(=O)c3c(C)noc3C)cc2CC(=O)N([C@H](C)CO)C[C@H]1C | inactive
COc1ccccc1C#Cc1cnc2c(c1)C(=O)N([C@H](C)CO)C[C@@H](C)[C@H](CN(C)S(=O)(=O)c1cn(C)cn1)O2 | active
C[C@@H]1CN([C@@H](C)CO)C(=O)c2cc(NC(=O)Nc3ccc(C(F)(F)F)cc3)ccc2O[C@H]1CN(C)Cc1ccc(C(F)(F)F)cc1 | active
C[C@H]1CCCCO[C@H](CN(C)Cc2ccc(Cl)c(Cl)c2)[C@@H](C)CN([C@@H](C)CO)C(=O)c2cc(NC(=O)Nc3ccccc3)ccc2O1 | inactive
O=C(NO)c1cccc(C(=O)N/N=C/[C@@H](O)[C@@H](O)[C@H](O)[C@H](O)CO)c1 | inactive

Structure (SMILES) | cytotoxicity call
CCCCC(=O)OCC(=O)[C@]1(O)Cc2c(O)c3c(c(O)c2[C@@H](O[C@H]2C[C@H](NC(=O)C(F)(F)F)[C@H](O)[C@H](C)O2)C1)C(=O)c1c(OC)cccc1C3=O | active
C[C@@H]1CCCCO[C@H](CN(C)Cc2ccccc2)[C@H](C)CN([C@H](C)CO)C(=O)c2cc(NC(=O)CCC(F)(F)F)ccc2O1 | inactive
C[C@H](CO)N1C[C@H](C)[C@H](CN(C)Cc2ccc(-c3ccccc3)cc2)Oc2c(NC(=O)Nc3ccc(F)cc3)cccc2C1=O | inactive
Cc1ccc2sc(N(CCCN(C)C)C(=O)c3ccc(S(=O)(=O)N(C)C4CCCCC4)cc3)nc2c1C | active
O=C(NCCN1CCOCC1)c1cccs1 | inactive
C[C@H]1CN([C@@H](C)CO)C(=O)c2cccc(NC(=O)CCCCCC(=O)Nc3ccccc3N)c2O[C@@H]1CN(C)Cc1ccc(-c2ccccc2)cc1 | active
Cc1noc(C)c1NC(=O)N(C)C[C@H]1Oc2ccc(NS(=O)(=O)c3cccs3)cc2CC(=O)N([C@@H](C)CO)C[C@H]1C | inactive
Cc1ccc(S(=O)(=O)Nc2ccc3c(c2)C(=O)N([C@H](C)CO)C[C@@H](C)[C@H](CN(C)C(=O)Nc2ccc(F)cc2)OCCCC[C@@H](C)O3)cc1 | active
O=C1[C@@H]2[C@H](C(=O)N1c1ccccc1)C13COC[C@H](c4ccccc4)N1C(=O)C2(C(=O)NCc1ccccc1)O3 (stereo not given in full) | inactive
CCC(=O)Nc1ccc(C)c(C)c1 | inactive
C[C@H]1CCCCO[C@H](CN(C)Cc2ccc(Cl)c(Cl)c2)[C@@H](C)CN([C@@H](C)CO)C(=O)c2cc(NS(=O)(=O)c3ccccc3)ccc2O1 | inactive
COc1ccc(S(=O)(=O)Nc2ccc3c(c2)C(=O)N([C@@H](C)CO)C[C@@H](C)[C@@H](CN(C)S(C)(=O)=O)O3)cc1 | inactive
C[C@H](CO)N1C[C@H](C)[C@@H](CN(C)C(=O)Nc2cccc3ccccc23)Oc2c(NS(=O)(=O)c3ccc(F)cc3)cccc2C1=O | inactive
COc1ccc(S(=O)(=O)N(C)C[C@@H]2Oc3ccc(NS(=O)(=O)c4cccs4)cc3C(=O)N([C@@H](C)CO)C[C@H]2C)cc1 | inactive
C[C@@H]1CN([C@H](C)CO)C(=O)Cc2cc(NS(=O)(=O)c3ccccc3)ccc2O[C@@H]1CN(C)Cc1ccc(C(=O)O)cc1 | inactive
COc1ccccc1CN(C)C[C@@H]1OCc2ccccc2-c2c(n(C)c3ccccc23)C(=O)N([C@H](C)CO)C[C@@H]1C | inactive
C=CCNC(=O)[C@@H]1[C@H]2C(=O)O[C@H](c3ccccc3)[C@H](c3ccccc3)N2[C@H](c2ccc(OCCO)cc2)[C@@]12C(=O)Nc1ccc(C#CC3=CCCCC3)cc12 | inactive
C[C@H]1CN([C@@H](C)CO)C(=O)c2cc(NC(=O)Nc3cccc4ccccc34)ccc2O[C@@H]1CN(C)C(=O)Nc1cccc2ccccc12 | inactive
Cc1ccc(Nc2ncc3c(n2)N(C)C(=O)N(c2cc(NC(=O)c4cccc(C(F)(F)F)c4)ccc2C)C3)cn1 | active
C[C@H](CO)N1C[C@H](C)[C@@H](CN(C)Cc2ccc(Cl)c(Cl)c2)OCCCC[C@H](C)Oc2ccc(NC(=O)c3ccccc3)cc2C1=O | inactive
C[C@@H]1CN([C@@H](C)CO)C(=O)Cc2cc(NC(=O)C3CCCCC3)ccc2O[C@H]1CN(C)C(=O)Nc1ccc(C(F)(F)F)cc1 | inactive
Cc1cc(C(=O)Nc2cccc3c2O[C@H](CN(C)S(=O)(=O)c2ccc(F)cc2)[C@@H](C)CN([C@H](C)CO)C3=O)n(C)n1 | inactive
C[C@@H]1CCCCO[C@@H](CN(C)CC2CC2)[C@@H](C)CN([C@H](C)CO)C(=O)c2cc(NC(=O)Nc3ccc(C(F)(F)F)cc3)ccc2O1 | inactive

Structure (SMILES) | cytotoxicity call
CC(C)NC(=O)Nc1ccc2c(c1)CC(=O)N([C@H](C)CO)C[C@@H](C)[C@@H](CN(C)Cc1ccc(-c3ccccc3)cc1)O2 | inactive
Cc1ccc(S(=O)(=O)N(C)C[C@@H]2Oc3ccc(NS(C)(=O)=O)cc3C(=O)N([C@@H](C)CO)C[C@@H]2C)cc1 | inactive
COC(=O)c1ccc(Cn2cc(C(=O)NO)nn2)o1 | inactive
C[C@H]1CN([C@@H](C)CO)C(=O)c2cccc(NC(=O)c3ccncc3)c2O[C@H]1CN(C)C(=O)Nc1ccc2c(c1)OCO2 | inactive
C[C@@H]1CN([C@H](C)CO)C(=O)c2cc(NC(=O)Nc3cccc4ccccc34)ccc2O[C@H]1CN(C)C(=O)Nc1cccc2ccccc12 | inactive
C[C@@H]1CN([C@H](C)CO)C(=O)c2cc(NS(=O)(=O)c3ccc(Cl)cc3)ccc2O[C@H]1CN(C)Cc1ccc(Oc2ccccc2)cc1 | active
CCS(=O)(=O)N(C)C[C@@H]1OCc2ccccc2-c2c(n(C)c3ccccc23)C(=O)N([C@@H](C)CO)C[C@@H]1C | inactive
C[C@@H]1CCCCO[C@@H](CN(C)Cc2ccccc2)[C@H](C)CN([C@@H](C)CO)C(=O)c2cc(NC(=O)Cc3ccccc3)ccc2O1 | inactive
Cc1cc(=O)oc2cc(O[C@H]3O[C@@H](CO)[C@@H](O)[C@@H](O)[C@@H]3O)ccc12 | inactive
COc1ccccc1-c1cccc(-c2nc(C(=O)NCc3ccncc3)cc3c2[C@@H](CCO)N([S@@](=O)C(C)(C)C)C3)c1 | inactive
O=C(C[C@@H]1CC[C@H]2[C@@H](COC[C@H](O)CN2C(=O)c2ccccc2)O1)N1CCOCC1 | inactive
COc1ccc(S(=O)(=O)N[C@H]2C=C[C@H](CC(=O)N3CCC(Cc4ccccc4)CC3)O[C@H]2CO)cc1 | inactive
COc1cccc(S(=O)(=O)N(C)C[C@@H]2Oc3c(NC(=O)Nc4cccc5ccccc45)cccc3C(=O)N([C@@H](C)CO)C[C@H]2C)c1 | inactive
C[C@@H]1CCCCO[C@H](CN(C)C)[C@@H](C)CN([C@H](C)CO)C(=O)c2cc(NS(=O)(=O)c3cn(C)cn3)ccc2O1 | inactive
COc1ccc(CN(C)C[C@@H]2Oc3c(NC(=O)c4cnccn4)cccc3C(=O)N([C@H](C)CO)C[C@H]2C)cc1 | inactive
C[C@@H]1CCCCO[C@H](CN(C)Cc2ccc3c(c2)OCO3)[C@@H](C)CN([C@@H](C)CO)C(=O)c2cc(NC(=O)Nc3cccc4ccccc34)ccc2O1 | inactive
C[C@@H]1CCCCO[C@H](CN(C)C(=O)C2CCCCC2)[C@@H](C)CN([C@H](C)CO)C(=O)c2cc(NS(=O)(=O)c3ccc(Cl)cc3)ccc2O1 | inactive
COCOc1ccc2cc(Br)ccc2c1-c1c(OCOC)ccc2cc(Br)ccc12 | active
COc1ccc(CCNS(=O)(=O)c2cn(C)c(=O)n(C)c2=O)cc1 | inactive
C[C@@H]1CCCCO[C@@H](CN(C)C(=O)Nc2ccc(F)cc2)[C@@H](C)CN([C@@H](C)CO)C(=O)c2cc(NC(=O)Nc3ccc(F)cc3)ccc2O1 | inactive
Cc1noc(C)c1NC(=O)N(C)C[C@@H]1Oc2ccc(NC(=O)Nc3ccc(C(F)(F)F)cc3)cc2C(=O)N([C@H](C)CO)C[C@@H]1C | inactive
Cc1noc(C)c1NC(=O)N(C)C[C@@H]1OCCCC[C@@H](C)Oc2ccc(NC(=O)Nc3ccccc3)cc2C(=O)N([C@@H](C)CO)C[C@@H]1C | inactive
COc1ccc2c3c([nH]c2c1)[C@@H](CO)N(C[C@]13CCN(CC1)Cc1ccc(cc1)F)C(=O)Nc1ccc(cc1)F | active

From the antibiotic and cytotoxicity screens of Wong et al. (2023)
